According to PubChem BioAssay AID1159580 (chemical genetic matrix, 2015):
Where “and” joins values, the source holds several entries; their conditions need not be identical. Equal entries are not always repeated. Screen size: about 5,500 compounds; about 2,000 (36%) were called active. Roughly 18% stayed inconclusive and do not appear here. Rule as the data show it: active = normalized growth mostly below about 0.91 (no sharp cut-off); inconclusive = no clear call, values can overlap the other calls; inactive = mostly above about 0.92. The list shows a part of the results.

Experiment: chemical genetic growth profiling, strain panel (AID 1159580);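 also: tested at 20 µM; growth read once vehicle control cultures reached saturation at 30 °C; 1 = growth at the plate median or of vehicle wells; lower values mean less growth of the strain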
Settings: growth OD

Measured: normalized growth

O=C(O)CC[N+](=O)[O-]
inactive: S. cerevisiae deletion strains, locus YJR075W, strain HOC1, active compounds read low 0.987 | S. cerevisiae deletion strains, locus YKL009W, strain mrt4, active compounds read low 0.971 | S. cerevisiae deletion strains, locus YKL068W, active compounds read low 0.978 | S. cerevisiae deletion strains, locus YKL085W, strain MDH1 (second series), active compounds read low 1.01 | S. cerevisiae deletion strains, locus YKL085W, strain MDH1, active compounds read low 1.01 | S. cerevisiae deletion strains, locus YKL160W, strain elf1, active compounds read low 1 | S. cerevisiae deletion strains, locus YKL190W, strain CNB1, active compounds read low 0.986 | S. cerevisiae deletion strains, locus YKR001C, strain vps1, active compounds read low 0.982 | S. cerevisiae deletion strains, locus YKR026C, strain gcn3, active compounds read low 1 | S. cerevisiae deletion strains, locus YKR091W, strain srl3, active compounds read low 0.993 | S. cerevisiae deletion strains, locus YLL001W, strain dnm1, active compounds read low 0.981 | S. cerevisiae deletion strains, locus YLL026W, active compounds read low 1.01 | S. cerevisiae deletion strains, locus YLL041C, strain sdh2, active compounds read low 1 | S. cerevisiae deletion strains, locus YLR027C, strain aat2, active compounds read low 1.01 | S. cerevisiae deletion strains, locus YLR039C, strain RIC1, active compounds read low 0.903 | S. cerevisiae deletion strains, locus YLR058C, strain SHM2, active compounds read low 0.991 | S. cerevisiae deletion strains, locus YLR102C, strain apc9, active compounds read low 0.979 | S. cerevisiae deletion strains, locus YLR113W, strain HOG1, active compounds read low 1.02 | S. cerevisiae deletion strains, locus YLR221C, strain rsa3, active compounds read low 1.03 | S. cerevisiae deletion strains, locus YLR258W, strain gsy2, active compounds read low 1.03 | S. cerevisiae deletion strains, locus YLR262C, strain YPT6 (second series), active compounds read low 0.989 | S. cerevisiae deletion strains, locus YLR262C, strain YPT6, active compounds read low 0.908 | S. cerevisiae deletion strains, locus YLR268W, strain sec22, active compounds read low 0.988 | S. cerevisiae deletion strains, locus YLR320W, strain mms22, active compounds read low 1.03 | S. cerevisiae deletion strains, locus YLR330W, strain CHS5, active compounds read low 0.982 | S. cerevisiae deletion strains, locus YLR342W, strain FKS1 (second series), active compounds read low 0.998 | S. cerevisiae deletion strains, locus YLR342W, strain FKS1, active compounds read low 1.01 | S. cerevisiae deletion strains, locus YLR357W, strain rsc2, active compounds read low 0.993 | S. cerevisiae deletion strains, locus YLR370C, strain arc18, active compounds read low 1 | S. cerevisiae deletion strains, locus YLR371W, strain rom2, active compounds read low 0.969 | S. cerevisiae deletion strains, locus YLR384C, strain iki3, active compounds read low 0.988 | S. cerevisiae deletion strains, locus YLR418C, strain cdc73, active compounds read low 1 | S. cerevisiae deletion strains, locus YML016C, strain PPZ1, active compounds read low 0.993 | S. cerevisiae deletion strains, locus YML032C, strain rad52, active compounds read low 0.973 | S. cerevisiae deletion strains, locus YML120C, strain ndi1, active compounds read low 0.999 | S. cerevisiae deletion strains, locus YML124C, strain tub3, active compounds read low 0.98 | S. cerevisiae deletion strains, locus YMR058W, strain fet3, active compounds read low 1.03 | S. cerevisiae deletion strains, locus YMR078C, strain ctf18, active compounds read low 0.976 | S. cerevisiae deletion strains, locus YMR125W, strain sto1, active compounds read low 0.988 | S. cerevisiae deletion strains, locus YMR129W, active compounds read low 0.996 | S. cerevisiae deletion strains, locus YMR205C, strain PFK2, active compounds read low 0.983 | S. cerevisiae deletion strains, locus YMR223W, strain ubp8, active compounds read low 0.977 | S. cerevisiae deletion strains, locus YMR231W, strain pep5, active compounds read low 0.986 | S. cerevisiae deletion strains, locus YMR263W, strain SAP30, active compounds read low 0.985 and 1 | S. cerevisiae deletion strains, locus YMR307W, strain GAS1, active compounds read low 0.924 | S. cerevisiae deletion strains, locus YNL067W, strain RPL9B, active compounds read low 0.991 | S. cerevisiae deletion strains, locus YNL071W, strain lat1, active compounds read low 1.01 | S. cerevisiae deletion strains, locus YNL128W, strain TEP1, active compounds read low 0.981 | S. cerevisiae deletion strains, locus YNL153C, strain GIM3, active compounds read low 0.994 | S. cerevisiae deletion strains, locus YNL175C, strain NOP13, active compounds read low 0.992 | S. cerevisiae deletion strains, locus YNL183C, strain NPR1, active compounds read low 0.953 | S. cerevisiae deletion strains, locus YNL197C, strain WHI3, active compounds read low 1.01 | S. cerevisiae deletion strains, locus YNL209W, strain ssb2, active compounds read low 1.01 | S. cerevisiae deletion strains, locus YNL224C, strain SQS1, active compounds read low 0.992 | S. cerevisiae deletion strains, locus YNL233W, strain BNI4, active compounds read low 1 | S. cerevisiae deletion strains, locus YNL248C, strain rpa49, active compounds read low 0.996 | S. cerevisiae deletion strains, locus YNL250W, strain rad50, active compounds read low 0.978 | S. cerevisiae deletion strains, locus YNL271C, strain bni1, active compounds read low 0.974 | S. cerevisiae deletion strains, locus YNL298W, strain CLA4, active compounds read low 0.98 | S. cerevisiae deletion strains, locus YNL307C, strain MCK1, active compounds read low 0.982 | S. cerevisiae deletion strains, locus YNL322C, strain KRE1 (second series), active compounds read low 0.989 | S. cerevisiae deletion strains, locus YNL322C, strain KRE1, active compounds read low 0.987 and 1.01 | S. cerevisiae deletion strains, locus YNR049C, strain mso1, active compounds read low 1 | S. cerevisiae deletion strains, locus YNR052C, strain pop2, active compounds read low 0.979 | S. cerevisiae deletion strains, locus YOL006C, strain TOP1, active compounds read low 1.01 | S. cerevisiae deletion strains, locus YOL012C, strain htz1 0.756 | S. cerevisiae deletion strains, locus YOL147C, strain pex11, active compounds read low 0.985 | S. cerevisiae deletion strains, locus YOR001W, strain rrp6, active compounds read low 1.03 | S. cerevisiae deletion strains, locus YOR061W, strain CKA2, active compounds read low 0.992 | S. cerevisiae deletion strains, locus YOR069W, strain VPS5, active compounds read low 0.99 | S. cerevisiae deletion strains, locus YOR070C, strain gyp1, active compounds read low 0.999 | S. cerevisiae deletion strains, locus YOR080W, strain dia2, active compounds read low 1 | S. cerevisiae deletion strains, locus YOR083W, strain WHI5 (second series), active compounds read low 0.995 | S. cerevisiae deletion strains, locus YOR083W, strain WHI5, active compounds read low 0.999 | S. cerevisiae deletion strains, locus YOR106W, strain vam3, active compounds read low 0.99 | S. cerevisiae deletion strains, locus YOR136W, strain idh2, active compounds read low 0.986 | S. cerevisiae deletion strains, locus YOR144C, strain elg1, active compounds read low 0.97 | S. cerevisiae deletion strains, locus YOR184W, strain ser1, active compounds read low 0.968 | S. cerevisiae deletion strains, locus YOR231W, strain MKK1, active compounds read low 0.971 | S. cerevisiae deletion strains, locus YOR265W, strain rbl2, active compounds read low 0.997 | S. cerevisiae deletion strains, locus YOR270C, strain vph1, active compounds read low 1.04 | S. cerevisiae deletion strains, locus YOR290C, strain snf2, active compounds read low 0.982 | S. cerevisiae deletion strains, locus YOR316C, strain cot1, active compounds read low 0.989 | S. cerevisiae deletion strains, locus YPL051W, strain arl3, active compounds read low 1.03 | S. cerevisiae deletion strains, locus YPL055C, strain LGE1, active compounds read low 0.972 and 1.02 | S. cerevisiae deletion strains, locus YPL078C, strain atp4, active compounds read low 0.981 | S. cerevisiae deletion strains, locus YPL106C, strain sse1, active compounds read low 1.04 | S. cerevisiae deletion strains, locus YPL240C, strain hsp82, active compounds read low 1.01 | S. cerevisiae deletion strains, locus YPL241C, strain CIN2, active compounds read low 0.941 | S. cerevisiae deletion strains, locus YPL256C, strain CLN2, active compounds read low 0.991 | S. cerevisiae deletion strains, locus YPR119W, strain clb2, active compounds read low 0.993 | S. cerevisiae deletion strains, locus YPR141C, strain kar3, active compounds read low 0.979 | S. cerevisiae deletion strains, locus YPR163C, strain tif3, active compounds read low 0.986 | S. cerevisiae deletion strains, locus YPR167C, strain met16, active compounds read low 0.996 | S. cerevisiae deletion strains, strain wtn01, active compounds read low 1.01 | S. cerevisiae strains, strain wild type, active compounds read low 0.999
